Our source for the inhibition values is ChEMBL document CHEMBL3433997, “St. Jude Leishmania screening dataset” (2016).

The experiment concerns the target Glucose transporter (Leishmania mexicana) (UniProt O61059). As to the kind of experiment: ST_JUDE_LEISH: Cytotoxicity at 2uM final concentration against transgenic Leishmania Mexicana promastigotes LmGT2 that are glucose transport deficient and complemented with the L. Mexicana glucose transporter 2. Activity is measured by DNA content using SYBR green in vitro. The class given is functional.
With `Cc1cc(C)c2oc(-c3cccc(NC(=O)c4ccc([N+](=O)[O-])o4)c3C)nc2c1`, the inhibition (as a rule, the change of the read-out against control, counted positive when it falls) is 1.45%.
As for `CN1CCN(CCCN(C(=O)Nc2cc(C(F)(F)F)cc(C(F)(F)F)c2)c2ccccc2Cc2ccccc2)CC1`, the inhibition was -8.69%.
`CC(C)(C)c1nn(-c2ccccc2)c2[nH]c(=O)c(CNC3CCCCC3)cc12`: the inhibition turned out to be 2.72%.
For the molecule `O=C(c1cc(-c2cccs2)n[nH]1)N1CCN(S(=O)(=O)c2ccc(Br)cc2)CC1`, the inhibition is 2.13%.
On to `COc1ccc2cc(C(C)NC3CCN(c4cccc(NC(=O)c5ccncc5)c4)CC3)ccc2c1` (stereo not given), for which the inhibition is -1.47%.
As for `COc1cc(F)c2ncc(C#N)c(CCN3CCC(NCc4ccc5c(c4)OCCO5)CC3)c2c1`, the figure is 93.9%.
For `CCc1ccccc1NC(=O)CN1CCN(c2ncnc3scc(-c4ccc(F)cc4)c23)CC1`, the inhibition was found to be 2.87%.
For `N#Cc1ccc(-c2ccc(OCC(O)CN3CCCN(Cc4cccc(O)c4Cl)CC3)cc2)cc1` (stereo not given), the inhibition turned out to be 1.67%.
In the case of `O=C(NCCN1CCOCC1)c1ccc(-c2ccc(CNCCCc3ccccc3)cc2)nc1`, the inhibition is -0.47%.
`Oc1ccc(Nc2nc(N3CCCC3)c3ccccc3n2)cc1`: the inhibition was -0.61%.
Take `CC(C)c1sc(N2CCCCC2)nc1C(=O)Nc1ccc(F)cc1C(F)(F)F`: the inhibition amounted to 2.35%.
Turning to `c1ccc(COc2ccc(Nc3ncnc4ccc(-c5ccc(CN6CCSCC6)o5)cc34)cc2)cc1`, the inhibition was determined as 7.66%.
For `COc1ccc(-c2cnc3[nH]cc(-c4ccc(C(=O)O)c(C)c4)c3c2)cn1`, the inhibition was 0.32%.
`COc1cc2nc(N(C)C)nc(Nc3ccc4c(cnn4Cc4ccccc4)c3)c2cc1OC`: the inhibition is 2.85%.
In the case of `Cc1ccc(Nc2nccc(NCC(O)c3cccc(C(F)(F)F)c3)n2)cc1` (stereo not given) it was 0.81%; in that of `O=c1cc(NCCCNCc2cn(S(=O)(=O)c3ccccc3)c3ccccc23)[nH]c2ccccc12`, -0.88%.
In the case of `N#Cc1cccc(NC(=O)c2cccc(S(=O)(=O)NC3CCN(CC4CCCCC4)C3)c2)c1` (stereo not given), the inhibition was 3.37%.
On to `CON=C1CCC(Cn2ccnc2)(c2ccc(Cl)cc2Cl)CC1` (stereo not given), for which the inhibition worked out at 4.22%.
As for `Cc1nnsc1C(=O)Nc1cccc(-c2cccc(-c3nc4cccc(C)c4[nH]3)c2)c1`, the figure is -5.1%; as for `O=C(NC1CCN(CC2(c3ccccc3)CCCC2)CC1)c1n[nH]cc1Cl`, -0.85%; as for `O=c1ccc2ccc(F)c3c2n1CC3CN1CCC(NCc2cccc(-c3cccs3)c2)CC1` (stereo not given), -6.19%.
As to `O=C(N/C=N/c1cc([N+](=O)[O-])c(-c2ccncc2)n1-c1ccccc1)c1cccc(O)c1`, the inhibition was determined as 0.38%.
Take `O=c1ccc2ccc(F)cc2n1CCN1CCC(NCc2ccc(-c3ccccn3)s2)CC1`: the inhibition is -0.91%.
As to `Oc1cccc(CNCCCN(Cc2ccccc2)c2ccccc2)c1`, the inhibition is 0.16%.
In the case of `CC(C)c1ccc(CN2CCC(NC(=O)c3ccc(-c4cccc(F)c4)s3)CC2)cc1`, the inhibition is -0.6%.
For the molecule `CN1CCCC(CN2CCN(Cc3cccc(-c4ccc(-c5nc6ccccc6[nH]5)s4)c3)CC2)C1` (stereo not given), the inhibition turned out to be 3.05%.
As to `Cc1ccc(O)c(-c2cc(C(=O)Nc3ccc(S(=O)(=O)N4CCCC(C)C4)cc3)[nH]n2)c1` (stereo not given), the inhibition was 0.63%.
On to `CCCc1cc(Cc2cnc(N)nc2N)c2cccnc2c1OC`, for which the inhibition came to 4.33%.
`COc1cc(C)cc(CN2CCC(Cc3ccccc3)CC2)c1O`: the inhibition came out at 1.48%.
In the case of `CCN(CCCN1CCCCC1)c1cc(C)nc(Nc2cccc3c2CCCC3)n1` it was 1.57%.
On to `CCCc1ccc(S(=O)(=O)Nc2ccc3c(c2)CCC3)cc1`, for which the inhibition was 3.52%.
For `OC1CCCN(Cc2ccc(-c3ccc(-c4nc5cc(F)ccc5[nH]4)s3)cc2)C1` (stereo not given), the inhibition was found to be 1.76%.
In the case of `CCc1ccc(C2CCN(CCCCNC(=O)c3ccc(NC(=O)c4ccc(Cl)cc4)cc3)CC2)c(OC(C)=O)c1` it was 3.54%.
In the case of `Oc1ccc2[nH]cc(C3CCN(CCCCCCCCCN4CCC(c5c[nH]c6ccc(O)cc56)CC4)CC3)c2c1` it was -1.9%; in that of `CC(C)(Oc1c(C2CCN(CCCCNC(=O)c3ccc(-c4ccc(C#N)cc4)cc3)CC2)ccc2c1CCCC2)C(N)=O`, -1.31%; in that of `CC(C)c1ccc(NC(=O)c2ccc(C(=O)NC3CCN(Cc4ccsc4)C3)cc2)cc1` (stereo not given), 0.52%.
As for `COCCNCc1nc(-c2ccc3c(Nc4ccc(F)c(O)c4)ccnc3c2)cs1`, the inhibition worked out at 0.42%.
In the case of `Nc1ncc(-c2ccc(S(=O)(=O)Nc3ccc(C(=O)N[C@@H](CCC(=O)O)C(=O)O)cc3)cc2)c(=O)[nH]1` it was 4.44%; in that of `CCOC(=O)c1ccc(NC(=O)Nc2ccc(-c3cccc(-c4nc5cc(F)ccc5[nH]4)c3)cc2)cc1`, 1.54%; in that of `CC(C)(CNC(=O)/C=C/c1ccc(Cl)c(Cl)c1)CNc1cc(=O)c2ccccc2[nH]1`, -2.49%.
